Measurements taken from PubChem BioAssay (EPA / NIEHS).
Results filed as inconclusive are left out. Activity calls are given as the source filed them. The calls were made as follows: active = hit-call score of the fitted dose curve at least 0.9, where 1 is the maximum; inconclusive = response in the unintended direction; inactive = score below 0.9.

Legend:
[1] = target: guinea pig Serotonin, 5-Hydroxytryptamine Receptor 4 (5HT4), HTR4 (gene 100135548) (UniProt O70528); assay: NVS_GPCR_g5HT4: NovaScreen (NVS) G Protein-Coupled Receptor Assay for guinea pig Serotonin, 5-Hydroxytryptamine Receptor 4 (5HT4) (AID 2283294)
How it was run: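 Compounds first screened in duplicate at 25 uM, actives followed up in concentration series. Binding measured as displacement of specific radioligand from guinea pig striatal membranes, 1 h, filter-based scintillation read-out versus DMSO baseline.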

[2] = target: human Thromboxane A2 Receptor (TXA2), TBXA2R (gene 6915) (UniProt P21731); assay: NVS_GPCR_hTXA2: NovaScreen (NVS) G Protein-Coupled Receptor Assay for human Thromboxane A2 Receptor (TXA2) (AID 2283282);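 also: actives reduce bound radioligand signal relative to DMSO baseline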
How it was run: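 Cell-free radioligand binding with human platelet-derived receptor; 1 h after dosing, filter-based scintillation counting, loss of signal vs DMSO. Primary screen in duplicate at 25 uM.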

[3] = system: rabbit Platelet Activating Factor Receptor (PAF), gene 100354046; assay: NVS_GPCR_rabPAF: NovaScreen (NVS) G Protein-Coupled Receptor Assay for rabbit Platelet Activating Factor Receptor (PAF) (AID 2283287)
How it was run: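 Rabbit platelet membrane preparation; radioligand displacement read by filter-based scintillation counting 1 h after dosing, loss of signal versus DMSO. Primary screen in duplicate at 25 uM, actives followed up in concentration series.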

[4] = target: mouse Cholecystokinin, CCK2 Receptor (CCKB), Cckbr (gene 12426) (UniProt P56481); assay: NVS_GPCR_mCKKBCentral: NovaScreen (NVS) G Protein-Coupled Receptor Assay for mouse Cholecystokinin, CCK2 Receptor (CCKB) (AID 2283293)
How it was run: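 Mouse forebrain membrane preparation incubated 2 h with chemical and radioligand; bound radioactivity counted after filtration. Single-concentration duplicate screen at 25 uM, then concentration series to 50 uM max for hits, DMSO as baseline.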

[5] = target: rat Serotonin, 5-Hydroxytryptamine Receptor 1 (5HT1), Non-Selective Binding, Htr1a (gene 24473) (UniProt P19327); assay: NVS_GPCR_r5HT1_NonSelective: NovaScreen (NVS) G Protein-Coupled Receptor Assay for rat Serotonin, 5-Hydroxytryptamine Receptor 1 (5HT1), Non-Selective Binding (AID 2283286)
How it was run: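 Binding of a radioligand to rat cortex membranes is read by filtration and scintillation counting after 1 h. Compounds were screened at 25 uM in duplicate. Actives were then titrated to a top of 50 uM. DMSO is the baseline.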

[6] = system: rat Adrenergic, Alpha 1B Receptor (Adra1B), gene 24173; assay: NVS_GPCR_rAdra1B: NovaScreen (NVS) G Protein-Coupled Receptor Assay for rat Adrenergic, Alpha 1B Receptor (Adra1B) (AID 2283297)
How it was run: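 Filter-binding radioligand competition on membranes from rat liver, read after 1 h by scintillation counting. Single-concentration duplicate screen at 25 uM, followed by concentration-response on actives, normalised to DMSO.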

[7] = target: rat Gamma-Aminobutyric Acid Type B Receptor (GABBR), Gabbr1 (gene 81657) (UniProt Q9Z0U4); assay: NVS_GPCR_rGABBR: NovaScreen (NVS) G Protein-Coupled Receptor Assay for rat Gamma-Aminobutyric Acid Type B Receptor (GABBR) (AID 2283301)
How it was run: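 Rat cortical membrane preparation, competitive radioligand binding for 1 h with filtration and scintillation readout. Actives from duplicate single-point 25 uM screening proceeded to concentration series with 50 uM top concentration.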

[8] = system: 5-hydroxytryptamine receptor 2C (pig); assay: NVS_GPCR_p5HT2C: NovaScreen (NVS) G Protein-Coupled Receptor Assay for pig Serotonin, 5-Hydroxytryptamine Receptor 2C (5HT2C) (AID 2283288)
How it was run: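 Radioligand displacement on membranes from pig choroid plexus, detected by filter scintillation counting after 1 h. Tested first at a single 25 uM in duplicate, then in concentration-response for actives; DMSO served as baseline.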

[9] = target: rat Adrenergic, Alpha 1, Non-selective Receptor (Adra1), Adra1a (gene 29412) (UniProt P43140); assay: NVS_GPCR_rAdra1_NonSelective: NovaScreen (NVS) G Protein-Coupled Receptor Assay for rat Adrenergic, Alpha 1, Non-selective Receptor (Adra1) (AID 2283289)
How it was run: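 Chemicals first screened in duplicate at 25 uM, then actives tested in concentration series up to 50 uM. Binding measured as displacement of radioligand from rat forebrain membrane receptors, 1 h, filtration with scintillation readout; DMSO baseline.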

[10] = target: rat Serotonin, 5-Hydroxytryptamine Receptor (5HT), Non-Selective Binding, Htr1a (gene 24473) (UniProt P19327); assay: NVS_GPCR_r5HT_NonSelective: NovaScreen (NVS) G Protein-Coupled Receptor Assay for rat Serotonin, 5-Hydroxytryptamine Receptor (5HT), Non-Selective Binding (AID 2283295)
How it was run: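 Rat cortex membrane preparation incubated 1 h with radioligand and test chemical; bound radioactivity counted after filtration. Screening began in duplicate at 25 uM with concentration-series follow-up; fitting relative to DMSO.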

[11] = target: rat Adrenergic, Alpha 1A Receptor (Adra1A), Adra1a (gene 29412) (UniProt P43140); assay: NVS_GPCR_rAdra1A: NovaScreen (NVS) G Protein-Coupled Receptor Assay for rat Adrenergic, Alpha 1A Receptor (Adra1A) (AID 2283296)
How it was run: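 Filter radiodetection after 1 h competitive binding on CEC-pretreated rat cortical membranes. Duplicate single-point screening at 25 uM; active chemicals retested across concentration series.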

[12] = target: rat Adrenergic Receptor, Alpha 2 (Adra2), Non-selective Binding, Adra2a (gene 25083) (UniProt P22909); assay: NVS_GPCR_rAdra2_NonSelective: NovaScreen (NVS) G Protein-Coupled Receptor Assay for rat Adrenergic Receptor, Alpha 2 (Adra2), Non-selective Binding (AID 2283299)
How it was run: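 Filter-based scintillation counting of radioligand binding to rat cortical membrane receptors, measured 1.25 hours post-dosing; loss of signal versus DMSO indicates displacement. Initial single-concentration duplicate at 25 uM, then concentration series.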

[13] = target: human Opioid Receptor Mu (Opiate Mu), OPRM1 (gene 4988) (UniProt P35372); assay: NVS_GPCR_hOpiate_mu: NovaScreen (NVS) G Protein-Coupled Receptor Assay for human Opioid Receptor Mu (Opiate Mu) (AID 2283290);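 also: hits lower bound tracer signal versus DMSO meaning displacement of the ligand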
How it was run: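 CHO-derived receptor protein, cell-free; radioligand displacement, filtration + scintillation counting, read at 2.5 h. DMSO = negative control/baseline. Primary: 25 uM single conc, duplicate; secondary: concentration series.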

[14] = target: human Purinergic Receptor P2Y, P2RY1 (gene 5028) (UniProt P47900); assay: NVS_GPCR_hPY2: NovaScreen (NVS) G Protein-Coupled Receptor Assay for human Purinergic Receptor P2Y (AID 2283281)
How it was run: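 Filtration scintillation readout of radioligand displacement on U937 extract, measured 1 h post-dosing. Single 25 uM duplicate screen, then singleton concentration series to 50 uM for chemicals passing threshold; DMSO as baseline.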

[15] = target: human Orphanin, Opioid Related Nociceptin Receptor 1 (ORL1), OPRL1 (gene 4987) (UniProt P41146); assay: NVS_GPCR_hORL1: NovaScreen (NVS) G Protein-Coupled Receptor Assay for human Orphanin, Opioid Related Nociceptin Receptor 1 (ORL1) (AID 2283283)
How it was run: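 Cell-free binding using HEK293-derived receptor protein: radioligand displacement measured by filter scintillation 1 hour after dosing. Primary testing at 25 uM in duplicate, followed by singleton concentration series up to 50 uM; DMSO served as negative control.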

[16] = target: guinea pig Bradykinin Receptor B2 (BK2), BDKRB2 (gene 100135486) (UniProt O70526); assay: NVS_GPCR_gBK2: NovaScreen (NVS) G Protein-Coupled Receptor Assay for guinea pig Bradykinin Receptor B2 (BK2) (AID 2283292)
How it was run: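 Guinea pig ileum membrane preparation incubated 1 h with radioligand and test chemical; bound counts measured after filtration. Primary duplicate screening at 25 uM, then singleton concentration series with a 50 uM top dose; DMSO as baseline.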

[17] = target: rat Adrenergic Receptor, Beta (Adrb), Non-selective Binding, Adrb1 (gene 24925) (UniProt P18090); assay: NVS_GPCR_rAdrb_NonSelective: NovaScreen (NVS) G Protein-Coupled Receptor Assay for rat Adrenergic Receptor, Beta (Adrb), Non-selective Binding (AID 2283298)
How it was run: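 Rat cortical membranes incubated 1 h with beta-adrenergic radioligand and test chemical; bound ligand measured by filtration and scintillation counting. Screen at 25 uM duplicate, then concentration series with 50 uM maximum; loss of signal versus DMSO.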

human Opioid Receptor Mu (Opiate Mu), OPRM1 (gene 4988), sequence (P35372 whole entry, looked up): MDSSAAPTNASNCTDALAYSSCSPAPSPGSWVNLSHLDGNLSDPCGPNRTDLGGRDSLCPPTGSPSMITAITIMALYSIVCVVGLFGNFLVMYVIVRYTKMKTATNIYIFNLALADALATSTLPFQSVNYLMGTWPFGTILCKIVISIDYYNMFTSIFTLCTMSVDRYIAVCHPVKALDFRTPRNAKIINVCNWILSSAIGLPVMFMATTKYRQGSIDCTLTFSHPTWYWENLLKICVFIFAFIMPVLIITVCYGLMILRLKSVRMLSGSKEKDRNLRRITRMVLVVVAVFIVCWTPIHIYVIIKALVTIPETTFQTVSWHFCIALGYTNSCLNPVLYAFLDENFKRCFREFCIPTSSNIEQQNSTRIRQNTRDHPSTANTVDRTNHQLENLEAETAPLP
rat Serotonin, 5-Hydroxytryptamine Receptor 1 (5HT1), Non-Selective Binding, Htr1a (gene 24473), sequence (P19327 whole entry, looked up): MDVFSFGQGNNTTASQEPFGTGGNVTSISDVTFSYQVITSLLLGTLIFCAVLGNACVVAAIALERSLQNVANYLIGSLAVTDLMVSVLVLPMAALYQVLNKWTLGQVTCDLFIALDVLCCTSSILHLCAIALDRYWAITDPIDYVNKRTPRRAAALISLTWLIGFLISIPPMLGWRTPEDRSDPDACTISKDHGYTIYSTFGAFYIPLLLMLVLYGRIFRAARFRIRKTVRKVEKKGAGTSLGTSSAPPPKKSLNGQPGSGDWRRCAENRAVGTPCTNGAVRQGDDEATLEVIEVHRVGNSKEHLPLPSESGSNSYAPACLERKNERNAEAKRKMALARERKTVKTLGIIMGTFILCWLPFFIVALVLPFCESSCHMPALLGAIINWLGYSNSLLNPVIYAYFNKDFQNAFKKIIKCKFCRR
rat Adrenergic, Alpha 1, Non-selective Receptor (Adra1), Adra1a (gene 29412), sequence (P43140 whole entry, looked up): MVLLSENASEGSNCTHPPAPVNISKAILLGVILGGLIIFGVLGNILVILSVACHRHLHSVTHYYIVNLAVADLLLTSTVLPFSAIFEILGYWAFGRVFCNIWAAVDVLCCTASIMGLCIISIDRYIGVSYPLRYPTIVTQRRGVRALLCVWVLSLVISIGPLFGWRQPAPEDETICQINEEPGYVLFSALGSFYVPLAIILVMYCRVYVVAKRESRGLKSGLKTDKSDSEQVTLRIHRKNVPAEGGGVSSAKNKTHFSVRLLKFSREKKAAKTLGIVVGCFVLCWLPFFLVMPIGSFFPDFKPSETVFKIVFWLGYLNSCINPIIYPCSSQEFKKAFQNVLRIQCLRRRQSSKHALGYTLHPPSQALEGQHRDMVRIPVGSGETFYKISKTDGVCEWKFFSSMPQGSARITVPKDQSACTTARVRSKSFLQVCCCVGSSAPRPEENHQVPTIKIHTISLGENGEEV
human Thromboxane A2 Receptor (TXA2), TBXA2R (gene 6915), sequence (P21731 whole entry, looked up): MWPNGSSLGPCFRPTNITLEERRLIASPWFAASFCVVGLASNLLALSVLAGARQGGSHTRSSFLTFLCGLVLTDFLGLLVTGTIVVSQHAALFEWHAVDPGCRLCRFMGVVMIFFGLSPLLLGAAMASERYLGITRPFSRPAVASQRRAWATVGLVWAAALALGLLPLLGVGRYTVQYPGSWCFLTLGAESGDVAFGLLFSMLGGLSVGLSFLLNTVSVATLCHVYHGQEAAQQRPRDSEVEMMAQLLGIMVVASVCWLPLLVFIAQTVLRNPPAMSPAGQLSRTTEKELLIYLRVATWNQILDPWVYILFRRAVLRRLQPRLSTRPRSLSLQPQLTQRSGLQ
guinea pig Serotonin, 5-Hydroxytryptamine Receptor 4 (5HT4), HTR4 (gene 100135548), sequence (O70528 whole entry, looked up): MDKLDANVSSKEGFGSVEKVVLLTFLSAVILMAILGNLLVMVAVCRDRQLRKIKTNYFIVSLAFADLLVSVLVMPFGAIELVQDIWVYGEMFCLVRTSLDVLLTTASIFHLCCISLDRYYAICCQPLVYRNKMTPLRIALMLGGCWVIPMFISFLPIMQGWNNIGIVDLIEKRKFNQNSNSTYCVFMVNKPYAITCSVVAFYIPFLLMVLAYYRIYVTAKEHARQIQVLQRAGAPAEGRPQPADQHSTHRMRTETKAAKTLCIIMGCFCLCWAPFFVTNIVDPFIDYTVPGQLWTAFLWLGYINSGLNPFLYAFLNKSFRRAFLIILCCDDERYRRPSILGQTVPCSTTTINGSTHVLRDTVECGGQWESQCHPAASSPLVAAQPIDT
mouse Cholecystokinin, CCK2 Receptor (CCKB), Cckbr (gene 12426), sequence (P56481 whole entry, looked up): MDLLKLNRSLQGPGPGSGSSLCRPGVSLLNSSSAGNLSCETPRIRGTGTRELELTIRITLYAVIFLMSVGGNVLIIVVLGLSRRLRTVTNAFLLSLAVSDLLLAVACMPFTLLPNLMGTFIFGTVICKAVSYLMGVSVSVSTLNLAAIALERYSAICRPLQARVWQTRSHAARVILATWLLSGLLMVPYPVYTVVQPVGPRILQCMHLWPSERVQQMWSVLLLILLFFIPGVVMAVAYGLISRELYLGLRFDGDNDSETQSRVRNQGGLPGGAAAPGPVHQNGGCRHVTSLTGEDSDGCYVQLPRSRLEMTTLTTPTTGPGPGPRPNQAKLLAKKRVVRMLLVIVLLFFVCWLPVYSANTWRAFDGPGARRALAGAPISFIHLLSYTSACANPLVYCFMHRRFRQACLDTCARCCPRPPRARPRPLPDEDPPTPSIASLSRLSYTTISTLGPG
rat Adrenergic Receptor, Beta (Adrb), Non-selective Binding, Adrb1 (gene 24925), sequence (P18090 whole entry, looked up): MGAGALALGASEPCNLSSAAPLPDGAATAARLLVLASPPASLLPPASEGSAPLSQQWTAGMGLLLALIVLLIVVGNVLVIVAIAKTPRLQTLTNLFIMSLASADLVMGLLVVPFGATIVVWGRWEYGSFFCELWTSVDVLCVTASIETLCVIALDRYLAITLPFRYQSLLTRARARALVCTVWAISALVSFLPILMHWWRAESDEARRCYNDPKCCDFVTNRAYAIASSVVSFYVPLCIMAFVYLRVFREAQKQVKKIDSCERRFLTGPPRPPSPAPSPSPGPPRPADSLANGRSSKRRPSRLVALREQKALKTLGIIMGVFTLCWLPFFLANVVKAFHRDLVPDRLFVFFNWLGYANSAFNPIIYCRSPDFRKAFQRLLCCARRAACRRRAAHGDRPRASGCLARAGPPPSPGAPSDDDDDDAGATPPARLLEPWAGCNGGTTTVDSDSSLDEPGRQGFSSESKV
human Purinergic Receptor P2Y, P2RY1 (gene 5028), sequence (P47900 whole entry, looked up): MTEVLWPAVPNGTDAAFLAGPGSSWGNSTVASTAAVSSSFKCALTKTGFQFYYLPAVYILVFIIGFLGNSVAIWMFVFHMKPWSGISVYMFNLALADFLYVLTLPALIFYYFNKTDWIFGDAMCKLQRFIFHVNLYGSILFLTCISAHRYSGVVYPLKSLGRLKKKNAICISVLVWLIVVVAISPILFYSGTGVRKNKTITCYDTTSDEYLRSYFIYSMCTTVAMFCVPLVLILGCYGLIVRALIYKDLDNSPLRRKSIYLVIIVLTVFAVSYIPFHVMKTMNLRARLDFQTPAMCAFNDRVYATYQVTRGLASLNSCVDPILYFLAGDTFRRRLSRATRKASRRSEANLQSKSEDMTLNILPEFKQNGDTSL
rat Serotonin, 5-Hydroxytryptamine Receptor (5HT), Non-Selective Binding, Htr1a (gene 24473), sequence (P19327 whole entry, looked up): as the sequence (P19327 whole entry, looked up) above
guinea pig Bradykinin Receptor B2 (BK2), BDKRB2 (gene 100135486), sequence (O70526 whole entry, looked up): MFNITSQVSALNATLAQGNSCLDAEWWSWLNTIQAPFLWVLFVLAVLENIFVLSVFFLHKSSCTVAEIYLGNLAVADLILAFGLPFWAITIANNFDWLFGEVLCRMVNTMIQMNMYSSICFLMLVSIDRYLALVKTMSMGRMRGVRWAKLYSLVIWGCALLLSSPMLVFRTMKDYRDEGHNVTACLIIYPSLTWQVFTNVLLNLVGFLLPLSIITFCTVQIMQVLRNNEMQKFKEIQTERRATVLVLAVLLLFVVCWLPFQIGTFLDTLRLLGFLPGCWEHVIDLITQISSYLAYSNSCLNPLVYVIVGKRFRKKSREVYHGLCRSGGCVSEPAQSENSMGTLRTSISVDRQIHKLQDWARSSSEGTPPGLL
rat Adrenergic Receptor, Alpha 2 (Adra2), Non-selective Binding, Adra2a (gene 25083), sequence (P22909 whole entry, looked up): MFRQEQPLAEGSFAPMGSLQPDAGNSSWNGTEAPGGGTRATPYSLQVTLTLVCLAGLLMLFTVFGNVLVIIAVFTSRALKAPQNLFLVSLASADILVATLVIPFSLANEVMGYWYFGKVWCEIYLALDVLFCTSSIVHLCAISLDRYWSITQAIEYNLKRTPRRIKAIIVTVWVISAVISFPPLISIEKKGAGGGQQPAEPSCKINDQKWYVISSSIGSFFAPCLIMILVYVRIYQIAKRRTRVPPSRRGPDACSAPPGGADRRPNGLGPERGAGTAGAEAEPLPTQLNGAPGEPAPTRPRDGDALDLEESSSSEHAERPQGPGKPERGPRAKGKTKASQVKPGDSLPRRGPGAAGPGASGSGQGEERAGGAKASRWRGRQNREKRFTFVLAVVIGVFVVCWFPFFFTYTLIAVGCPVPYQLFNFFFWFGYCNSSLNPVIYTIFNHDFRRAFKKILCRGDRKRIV
human Orphanin, Opioid Related Nociceptin Receptor 1 (ORL1), OPRL1 (gene 4987), sequence (P41146 whole entry, looked up): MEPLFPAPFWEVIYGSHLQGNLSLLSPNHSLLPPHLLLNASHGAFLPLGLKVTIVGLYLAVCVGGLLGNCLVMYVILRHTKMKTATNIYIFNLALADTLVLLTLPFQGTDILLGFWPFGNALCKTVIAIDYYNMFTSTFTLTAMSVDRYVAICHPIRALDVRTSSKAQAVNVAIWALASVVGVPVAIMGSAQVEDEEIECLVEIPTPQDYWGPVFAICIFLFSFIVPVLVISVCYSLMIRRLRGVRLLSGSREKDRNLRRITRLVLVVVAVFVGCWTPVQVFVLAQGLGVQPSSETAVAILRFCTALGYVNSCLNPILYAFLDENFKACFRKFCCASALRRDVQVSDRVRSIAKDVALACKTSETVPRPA

Cc1nc(C)nc(N2C[C@@H](C)N(c3ccnc([C@@H](C)O)n3)[C@@H](C)C2)n1
outcome [1]: inactive

COc1ccc(S(=O)(=O)N2C(=O)[C@@](c3ccccc3OC)(N3C[C@H](O)C[C@H]3C(=O)N(C)C)c3cc(Cl)ccc32)c(OC)c1
outcome [2]: inactive
AC50 [3]: 12.3 µM (active)
AC50 [4]: 25 µM (active)

COc1cc(S(=O)(=O)O)c(C)cc1N=Nc1c(O)ccc2cc(S(=O)(=O)O)ccc12
AC50 [5]: 17.1 µM (active)
AC50 [1]: 41.9 µM (active)
outcome [6]: inactive

Cc1oc(-c2ccccc2)nc1CCOc1cccc2c1ccn2CCC(=O)O
AC50 [2]: 1.33 µM (active)
AC50 [7]: 15.9 µM (active)

NC(=O)Cn1c(=O)cc(CCN2CCN(c3nccc4sccc34)CC2)c2ccc(F)cc21
AC50 [5]: 0.47 µM (active)
AC50 [8]: 0.00974 µM (active)
AC50 [9]: 0.0868 µM (active)
AC50 [10]: 0.0315 µM (active)
AC50 [11]: 0.258 µM (active)
AC50 [6]: 0.595 µM (active)
AC50 [12]: 0.167 µM (active)

Nc1nc(N)c2nc(CNc3ccc(C(=O)N[C@@H](CCC(=O)O)C(=O)O)cc3)cnc2n1
AC50 [13]: 5.21 µM (active)

C[Si]1(C)O[Si](C)(C)O[Si](C)(C)O[Si](C)(C)O1
outcome [2]: inactive

C=CCOC(=O)c1ccccc1C(=O)OCC=C
AC50 [8]: 25 µM (active)

CCCCC(CC)COC(=O)CC(C(=O)OCC(CC)CCCC)S(=O)(=O)O (centres undefined)
AC50 [14]: 7.46 µM (active)
AC50 [2]: 8.9 µM (active)
AC50 [15]: 15.9 µM (active)
AC50 [8]: 32.4 µM (active)
AC50 [9]: 17 µM (active)
AC50 [13]: 14.8 µM (active)
AC50 [1]: 36 µM (active)
AC50 [10]: 25 µM (active)
AC50 [6]: 29.2 µM (active)
AC50 [12]: 32.9 µM (active)

CCCCc1ccc2c(n1)[C@@H](c1ccc(OC)cc1C[C@H](C)C(=O)O)[C@H](C(=O)O)[C@H]2c1ccc2c(c1)OCO2
AC50 [4]: 20 µM (active)

CCCCCCCCCCC
outcome [16]: inactive

NCCO
outcome [16]: inactive

CCCCCCCCCCCC(=O)OC
outcome [14]: inactive

Cc1c(C(=O)O)c(O)cc2c1C(=O)c1c(O)c([C@@H]3O[C@H](CO)[C@@H](O)[C@H](O)[C@H]3O)c(O)c(O)c1C2=O
outcome [5]: inactive

Oc1ccc2ccccc2c1N=Nc1ccccc1
AC50 [13]: 37.4 µM (active)

Cc1cccc(Nc2cc(Cl)nc(SCC(=O)O)n2)c1C
AC50 [2]: 5.03 µM (active)

CC(C)(C)c1cc(O)c(C(C)(C)C)cc1O
outcome [2]: inactive

CC(C)c1ccc(C(=O)N=C(N)N)cc1S(C)(=O)=O
outcome [17]: inactive

Oc1ccc2c(c1)OC[C@@H](N1CCC(O)(c3ccc(F)cc3)CC1)[C@H]2O
outcome [8]: inactive
outcome [9]: inactive
outcome [13]: inactive
outcome [1]: inactive
outcome [6]: inactive
AC50 [17]: 5.17 µM (active)
